Among the data in PubChem BioAssay AID1778 (Sanford-Burnham Center for Chemical Genomics, 2009) are inhibition values, retold here.

About 260 (0.09%) of roughly 290,000 compounds were called active. Shown is part of a subset that was picked to be rich in actives. Potency and affinity values are given separately. Values without a mark were called inactive. Cut-off read from the data, not from the text of the source: active = inhibition above about 50%; inactive = the rest.

Kappa-type opioid receptor (Homo sapiens), sequence (P41145 whole entry, looked up): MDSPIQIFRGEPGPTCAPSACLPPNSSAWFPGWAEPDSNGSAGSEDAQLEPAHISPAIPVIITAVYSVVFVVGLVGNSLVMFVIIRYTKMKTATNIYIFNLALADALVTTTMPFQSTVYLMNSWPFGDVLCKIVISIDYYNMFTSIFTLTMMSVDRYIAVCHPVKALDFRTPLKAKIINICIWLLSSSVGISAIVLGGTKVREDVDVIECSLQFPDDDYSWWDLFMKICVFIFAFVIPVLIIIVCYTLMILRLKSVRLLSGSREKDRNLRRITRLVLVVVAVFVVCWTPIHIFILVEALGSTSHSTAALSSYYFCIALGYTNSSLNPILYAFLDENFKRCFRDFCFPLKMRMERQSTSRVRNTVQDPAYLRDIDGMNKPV

The experiment concerns the target Kappa-type opioid receptor (Homo sapiens) (UniProt P41145). Put plainly: kappa opioid receptor blockers – cell-based, luminescence, uHTS (AID 1778). To be noted: KOR beta-arrestin recruitment, antagonist mode, stronger effect = higher value; at 10 µM unless noted.
Consider `O=C(Nc1nnc(SCc2ccc(F)cc2)s1)c1cnccn1`, for which the inhibition (in general, the drop in the measured response relative to a control, in per cent) was -29.3% [at 20 µM]. `Cn1ccnc1Sc1ccccc1[N+](=O)[O-]`: the inhibition is 6.9%. The same measure for `O=C1CSC(c2ccccc2Br)N1c1ccc(Cl)cn1` (configuration not stated): 2.8%; for `Cc1ccc(/C=C2\SC(=S)N(c3cccnc3)C2=O)cc1`: -11.9%. The same measure for `O=C(Nc1cccc([N+](=O)[O-])c1)c1ccccc1`: 2.6%; for `COc1ccccc1CCNC(=O)C(=O)NCC1OCCN1S(=O)(=O)c1cc(F)ccc1F` (configuration not stated): -43.3% [at 20 µM]. As for `O=C(O)c1ccccc1Nc1cc(Cl)c2nonc2c1[N+](=O)[O-]`, the figure is 34.1%; as for `CSCCNC(=O)c1ccc(OC2CCN(S(=O)(=O)N(C)C)CC2)cc1`, 11.7% [at 20 µM]; as for `O=c1cc(-c2ccccc2)nc(Cc2c(Cl)cccc2Cl)[nH]1`, 29.4%. As to `C=CCn1c(O)c(N=NC(=S)Nc2cccc(OC)c2)c2ccccc21`, the inhibition was 52.2% (active).

Take `Cc1ccc(C(=O)Sc2cccccc2=O)cc1`: the inhibition is 88.3% (active). As for `COCCN=c1scc(-c2ccc3c(c2)NC(=O)CO3)n1/N=C(\C)c1ccc(O)cc1`, the figure is 15.8%.

Regarding `COc1ccc(C(=O)N/C(=C/c2ccco2)C(=O)N2CCCCCC2)cc1`, the inhibition was -0.8%. `COc1ccc(C(=O)N/N=C(\C)c2ccccn2)cc1OC`: the inhibition was 95% (active). As for `C/C(=N\NC(=O)c1ccc2c(c1)OCO2)c1cccnc1`, the inhibition is 14.6%. The same measure for `CCCc1nc2sc3c(=O)n(N)cnc3c2c2c1CCCC2`: -14.5%; for `OCC1(Cc2cccc(Cl)c2)CCCN(Cc2sc(N3CCCC3)nc2Cl)C1` (configuration not stated): -39.6% [at 20 µM].

Regarding `CCc1ccc(N(CC(=O)NC)S(C)(=O)=O)cc1`, the inhibition is 9.3%.

On to `Cc1cccc(NC(=O)CSc2cccc3cccnc23)c1`, for which the inhibition is -3%. The same measure for `CCc1cc2c(=O)[nH]c(Cc3ccccc3)nc2s1`: -15.3%; for `O=C1CNC(=S)N1c1nc2ccccc2s1`: 18.9%; for `CC(C)CNC(=S)N(CCCN(C)C)Cc1cc2cc3c(cc2[nH]c1=O)OCCO3`: -1.3% [at 20 µM].

As for `O=Nc1ccc(O)c2ncccc12`, the inhibition is 7.2%.

On to `CC1(C)CNC(=O)CC(C)(C)N1O`, for which the inhibition was 8.7%. The same measure for `C/C(=N\NC(=O)COc1ccccc1-c1ccccc1)c1ccc(O)cc1O`: -14.4%; for `CC(NC(=O)Cn1cc(C(F)(F)F)ccc1=O)c1ccc(F)cc1` (configuration not stated): -19.7%.

Turning to `Cc1cc(C(=O)Nc2nc(-c3ccccn3)cs2)ccc1[N+](=O)[O-]`, the inhibition was 22.6%.
